# Test results: paper PMC4336329 (PLoS ONE, 2015)
# Screen size: about 310,000 compounds; about 14,000 (4.5%) showed an effect of 50% or more. Effects have a minus sign here. What follows is part of a selection rich in strong results, with near analogues and random picks from the rest.
# Biological target: human ether-à-go-go-related gene (hERG) potassium channel (human, UniProt Q12809)
# Assay: primary screen, population patch clamp on CHO cells stably expressing hERG; higher = less effect of the substance
# 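Also: peak tail current of the secondary pulse compared with the same well before compound.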
# human ether-à-go-go-related gene (hERG) potassium channel, sequence (Q12809 whole entry, looked up): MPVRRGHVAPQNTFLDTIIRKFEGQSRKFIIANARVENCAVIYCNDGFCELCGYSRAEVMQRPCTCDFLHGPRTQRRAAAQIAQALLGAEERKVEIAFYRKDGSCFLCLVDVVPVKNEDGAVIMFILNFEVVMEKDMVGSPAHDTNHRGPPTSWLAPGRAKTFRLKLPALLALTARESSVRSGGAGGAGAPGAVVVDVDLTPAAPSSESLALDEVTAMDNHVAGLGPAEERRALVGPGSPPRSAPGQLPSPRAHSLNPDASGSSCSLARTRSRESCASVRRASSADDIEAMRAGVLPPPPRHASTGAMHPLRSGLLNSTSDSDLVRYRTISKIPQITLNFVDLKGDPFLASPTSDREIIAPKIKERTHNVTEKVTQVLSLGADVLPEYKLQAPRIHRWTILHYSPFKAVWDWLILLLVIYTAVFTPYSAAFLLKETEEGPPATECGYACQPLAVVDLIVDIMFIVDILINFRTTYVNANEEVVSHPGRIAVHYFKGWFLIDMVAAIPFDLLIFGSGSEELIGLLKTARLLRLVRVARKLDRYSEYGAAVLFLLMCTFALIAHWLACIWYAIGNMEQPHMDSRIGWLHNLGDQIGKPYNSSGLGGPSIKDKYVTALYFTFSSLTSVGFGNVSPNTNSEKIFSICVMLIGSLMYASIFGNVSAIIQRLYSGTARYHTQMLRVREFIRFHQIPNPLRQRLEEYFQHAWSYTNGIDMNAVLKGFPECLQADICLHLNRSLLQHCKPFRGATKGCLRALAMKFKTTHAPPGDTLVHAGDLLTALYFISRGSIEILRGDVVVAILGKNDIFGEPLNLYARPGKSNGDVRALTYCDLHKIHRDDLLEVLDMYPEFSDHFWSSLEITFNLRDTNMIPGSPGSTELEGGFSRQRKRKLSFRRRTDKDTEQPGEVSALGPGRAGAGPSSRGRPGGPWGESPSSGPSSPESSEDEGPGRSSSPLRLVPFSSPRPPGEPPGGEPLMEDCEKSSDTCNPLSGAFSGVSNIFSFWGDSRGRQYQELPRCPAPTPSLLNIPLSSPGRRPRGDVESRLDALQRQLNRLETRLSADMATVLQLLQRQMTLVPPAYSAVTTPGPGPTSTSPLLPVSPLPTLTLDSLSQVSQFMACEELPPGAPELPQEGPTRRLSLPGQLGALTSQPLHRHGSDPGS
row,Compound,"hERG current change (%, negative = inhibition) at 10uM"
1,CCOc1ccccc1Cn1c(=O)oc2ccc(C)cc21,11.1%
2,Cc1c(C(=O)NCc2ccco2)oc2c(F)cccc12,1.08%
3,Cc1cc(C)c2c(c1)/C(=N/NC(=O)c1cc(C)oc1C)CCC2,6.66%
4,NC(=S)N/N=C1\CCOc2ccc(F)cc21,-76.9%
5,COc1ccc(CC(=O)Nc2ccc(C#N)c(Cl)c2)cc1S(=O)(=O)N1CCOCC1,-68.1%
6,N#CCOC(=O)C1CSC2(c3ccc(Br)cc3)CCC(=O)N12 (stereo not shown),8.43%
7,CSCCC(=O)N1CCCC(N2CCN(c3cccc(C(F)(F)F)c3)CC2)C1 (stereo not shown),-40.4%
8,O=C(CNC(=O)c1sc2ccccc2c1Cl)Nc1ccccc1F,-6.72%
9,Clc1ccc(Nc2ccc(NCc3ccccc3)nn2)cc1,-37.8%
10,O=C1CC2(CCN(C(=O)COc3ccc(F)cc3)CC2)Oc2ccccc21,-42.6%
11,CCOC(=O)C1CCN(c2nc3ccccc3nc2C(C#N)C(=O)OC(C)COC)CC1 (stereo not shown),-13.9%
12,O=C(c1ccccc1)N1N=C(C(F)(F)F)CC1(O)c1ccccc1 (stereo not shown),10.6%
13,CC(C)CCn1c(Sc2nc3ccccc3o2)nc2c1c(=O)[nH]c(=O)n2C,-20.8%
14,Cc1cc(=O)oc2c(C(=O)/C=C\c3cccs3)c(O)ccc12,11.1%
15,O=C1c2ccccc2C(=O)N1CCc1nn[nH]n1,17%
16,COCCn1nnnc1C(c1ccccc1)N1CCN(Cc2ccc3c(c2)OCO3)CC1.Cl (stereo not shown),-21.6%
17,O=C1N(Cc2cccc(Cl)c2)C[C@@H]2C[C@@H](c3c[nH]c4ccccc34)N3CCC[C@@]123,-74.8%
18,Cc1cc(C(=O)NNC(=O)c2cccs2)c(C)o1,7.06%
19,Cc1cccc(C)c1NC(=O)C(c1ccccc1)N1CCN(C(=O)c2ccco2)CC1 (stereo not shown),-22.8%
20,COc1ccccc1C(=O)NCCSCc1c(F)cccc1Cl,-15.4%
21,Cc1ccc(C2CC(c3cccs3)=NN2C(=O)CSC2=NCCS2)cc1 (stereo not shown),-2.21%
22,CN(C)S(=O)(=O)c1ccc(Cl)c(NC(=O)COC(=O)C2CCCO2)c1 (stereo not shown),5.01%
23,O=C(NCc1ccccn1)c1cc(-c2ccccc2)nc2ccccc12,-25.2%

row,Compound,"hERG current change (%, negative = inhibition) at 10uM"
1,Cc1ccc(S(=O)(=O)N(C)C)cc1NC(=O)COC(=O)C1CCN(S(=O)(=O)c2cccs2)CC1,-81.9%
2,CC(C)CNC(=O)CSc1n[nH]c(=O)n1CCc1ccccc1,22.1%
3,CC(C)(C)c1cc(NC(=O)C2CCCO2)no1 (stereo not shown),11.6%
4,O=C(COc1ccc2ccccc2c1Br)Nn1cnnc1,-1.78%
5,Cl.N=c1n(CCN2CCCC2)c2ccccc2n1CC(O)c1ccco1 (stereo not shown),-34%
6,NC(=S)N/N=C/c1cn(-c2ccccc2)nc1-c1cccnc1,11.8%
7,COc1cccc(C2=CC(=O)C[C@H](c3ccc(Cl)cc3)C2)c1,15.4%
8,CCOc1ccc(N/C(N)=N/c2nc(CSc3nnc(C)s3)cc(=O)[nH]2)cc1,12.5%
9,CCCc1cc(=O)oc2cc(C)c3c(C)coc3c12,5.51%
10,O=C(c1cc2ccccc2cc1O)N1CCN(c2ccc([N+](=O)[O-])cc2)CC1,-40.3%
11,Cl.Fc1ccc(-c2ccc(CNCc3ccccn3)o2)cc1,-25.4%
12,CN(C)c1ccc(CN2CC=C(c3ccc(F)cc3)CC2)cc1,-69.9%
13,N#CCOC(=O)c1c2c(nc3ccccc13)CCC2,-23.1%
14,COc1ccc(S(=O)(=O)NCC(c2cccnc2)N2CCN(Cc3ccccc3)CC2)cc1C (stereo not shown),-79.6%
15,O=C(c1ccc(Cl)c(S(=O)(=O)N2CCCCCC2)c1)N1CCCC(C(F)(F)F)C1 (stereo not shown),-58.9%
16,CCCc1cc(=O)oc2c(C)c(OCC(=O)NC3CCN(Cc4ccccc4)CC3)ccc12,-51.4%
17,O=C(Cn1c(=S)[nH]c2ccccc2c1=O)NCCc1ccccc1,16%
18,O=c1cc(CN2CCN(S(=O)(=O)c3ccccc3)CC2)nc2sccn12,-2.25%
19,Cc1ccccc1-n1ncc(C(C)NC(=O)c2ccccc2)c1C (stereo not shown),-4.33%
20,COC(=O)c1cccc(NS(=O)(=O)c2ccc(OC)cc2)c1C,-1.48%
21,COc1ccccc1S(=O)(=O)Cc1ccc(C(=O)NCCN2CCCC2)o1,-8.12%
22,O=C(O)C(=O)O.c1ccc(CNC23CC4CC(CC(C4)C2)C3)nc1,15.3%
23,CCN(CC)CCn1c2c(c(SCC(=O)Nc3ccc4c(c3)OCCO4)nc1=O)CCCC2,-20.4%
